Unmarked numbers belong to inactive results. Where a call stands in place of a potency, no number is given. For some assays here: Potency and affinity values are given separately. Calls of active or inactive are those of the source. Unless noted, no rule for the calls is given here.
Columns and labels:
[1] = antimalarial activity against Dd2 strain (AID 2302;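 active = growth inhibition above 50% at the single 2 µM test dose, taken to imply half-maximal potency below 2 µM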); details: P. falciparum Dd2 in RBCs, LDH growth readout, 72 h; at 2 µM; hits give high values
[2] = HepG2 cytotoxicity, primary screen, cytotoxicity control for P. falciparum antimalarial project, cell-based, ATP luminescence (AID 2303;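 active = inhibition above 50%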); details: HepG2 viability, 24-48 h, at 10 µM, hits give high values
[3] = molecular target: L-lactate dehydrogenase (Plasmodium falciparum (isolate CDC / Honduras)) (UniProt Q27743); assay: PfLDH activity inhibition – cell lysate, 3D7 strain, counter-screen for P. falciparum growth inhibition project (AID 2304); details: P. falciparum 3D7 crude extract, LDH APAD/NBT absorbance; at 2 µM; hits give high values
L-lactate dehydrogenase (Plasmodium falciparum (isolate CDC / Honduras)), sequence (Q27743 whole entry, looked up): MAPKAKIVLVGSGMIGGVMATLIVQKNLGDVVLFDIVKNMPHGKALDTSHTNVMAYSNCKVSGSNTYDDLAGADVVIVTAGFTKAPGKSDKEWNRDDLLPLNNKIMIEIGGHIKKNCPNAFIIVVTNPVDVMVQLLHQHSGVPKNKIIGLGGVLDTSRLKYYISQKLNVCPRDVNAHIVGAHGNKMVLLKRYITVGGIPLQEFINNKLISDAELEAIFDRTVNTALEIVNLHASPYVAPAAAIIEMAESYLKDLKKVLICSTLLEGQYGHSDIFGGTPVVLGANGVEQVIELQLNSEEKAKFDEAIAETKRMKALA

[4] = inhibition of 3D7 malaria parasite growth – strain 3D7 (AID 2306); details: P. falciparum 3D7 erythrocytic growth, LDH absorbance, 72 h; at 2 µM; hits give high values
[5] = molecular target: Calcium-dependent protein kinase 1 (Plasmodium falciparum (isolate 3D7)) (UniProt P62344); assay: PfCDPK1 kinase inhibitors, biochemical, TCAMS library (AID 1159585; cut-off not given, nearly all actives have IC50 up to about 0.98 µM;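 also: inhibitors leave more ATP so luminescence rises with inhibition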); details: recombinant PfCDPK1, Kinase-Glo ATP depletion luminescence
Calcium-dependent protein kinase 1 (Plasmodium falciparum (isolate 3D7)), sequence (P62344 whole entry, looked up): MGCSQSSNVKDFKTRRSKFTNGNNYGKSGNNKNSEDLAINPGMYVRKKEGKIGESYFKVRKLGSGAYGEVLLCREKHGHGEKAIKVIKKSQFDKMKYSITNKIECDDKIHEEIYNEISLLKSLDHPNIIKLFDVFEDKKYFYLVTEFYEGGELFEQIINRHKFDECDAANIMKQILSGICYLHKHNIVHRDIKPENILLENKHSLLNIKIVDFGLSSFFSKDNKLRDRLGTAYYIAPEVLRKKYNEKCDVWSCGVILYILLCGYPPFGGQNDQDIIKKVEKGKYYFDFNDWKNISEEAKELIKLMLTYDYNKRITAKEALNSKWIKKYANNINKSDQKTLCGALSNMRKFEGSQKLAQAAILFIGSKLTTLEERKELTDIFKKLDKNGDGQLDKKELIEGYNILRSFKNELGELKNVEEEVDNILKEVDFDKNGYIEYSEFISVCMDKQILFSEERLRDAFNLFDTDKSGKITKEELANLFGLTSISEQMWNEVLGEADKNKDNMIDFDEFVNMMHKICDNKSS

[6] = molecular target: Plasmodium falciparum protein kinase 6 (PK6, PF3D7_1337100) (UniProt Q8IDW1); assay: PfPK6 kinase inhibitors, biochemical, TCAMS library (AID 1159586); details: recombinant PfPK6, Kinase-Glo ATP depletion luminescence
Plasmodium falciparum protein kinase 6 (PK6, PF3D7_1337100), sequence (Q8IDW1 1-305): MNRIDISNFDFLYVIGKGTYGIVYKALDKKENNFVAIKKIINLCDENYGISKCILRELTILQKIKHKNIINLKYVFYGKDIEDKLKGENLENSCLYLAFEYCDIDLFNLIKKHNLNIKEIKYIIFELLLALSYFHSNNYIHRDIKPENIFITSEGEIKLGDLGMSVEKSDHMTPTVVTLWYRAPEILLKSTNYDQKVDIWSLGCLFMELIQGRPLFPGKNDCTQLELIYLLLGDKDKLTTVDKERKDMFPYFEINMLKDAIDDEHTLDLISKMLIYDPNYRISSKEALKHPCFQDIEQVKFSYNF

[7] = molecular target: Protein kinase 7 (PK7), Plasmodium falciparum 3D7 (PF3D7_0213400) (UniProt Q7YTF7); assay: inhibition of Plasmodium PK7 catalytic activity – biochemical, TCAMS antimalarial set, Kinase-Glo luminescence (AID 1159587); details: recombinant PfPK7, Kinase-Glo ATP depletion luminescence
Protein kinase 7 (PK7), Plasmodium falciparum 3D7 (PF3D7_0213400), sequence (Q7YTF7 1-343): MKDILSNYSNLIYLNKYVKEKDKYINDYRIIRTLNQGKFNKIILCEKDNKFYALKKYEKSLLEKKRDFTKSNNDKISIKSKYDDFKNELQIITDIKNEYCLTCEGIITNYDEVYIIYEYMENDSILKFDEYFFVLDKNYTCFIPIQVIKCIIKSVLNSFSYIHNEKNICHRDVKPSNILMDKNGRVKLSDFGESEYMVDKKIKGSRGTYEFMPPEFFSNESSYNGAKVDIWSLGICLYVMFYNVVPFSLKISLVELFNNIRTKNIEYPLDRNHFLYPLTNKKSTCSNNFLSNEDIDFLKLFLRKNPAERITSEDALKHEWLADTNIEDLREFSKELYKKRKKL

[8] = molecular target: Calcium-dependent protein kinase 4 (Plasmodium falciparum (isolate 3D7)) (UniProt Q8IBS5); assay: PfCDPK4 kinase inhibitors, biochemical, TCAMS library (AID 1159588; cut-off not given, nearly all actives have IC50 up to about 0.91 µM); details: recombinant PfCDPK4, Kinase-Glo ATP depletion luminescence
Calcium-dependent protein kinase 4 (Plasmodium falciparum (isolate 3D7)), sequence (Q8IBS5 whole entry, looked up): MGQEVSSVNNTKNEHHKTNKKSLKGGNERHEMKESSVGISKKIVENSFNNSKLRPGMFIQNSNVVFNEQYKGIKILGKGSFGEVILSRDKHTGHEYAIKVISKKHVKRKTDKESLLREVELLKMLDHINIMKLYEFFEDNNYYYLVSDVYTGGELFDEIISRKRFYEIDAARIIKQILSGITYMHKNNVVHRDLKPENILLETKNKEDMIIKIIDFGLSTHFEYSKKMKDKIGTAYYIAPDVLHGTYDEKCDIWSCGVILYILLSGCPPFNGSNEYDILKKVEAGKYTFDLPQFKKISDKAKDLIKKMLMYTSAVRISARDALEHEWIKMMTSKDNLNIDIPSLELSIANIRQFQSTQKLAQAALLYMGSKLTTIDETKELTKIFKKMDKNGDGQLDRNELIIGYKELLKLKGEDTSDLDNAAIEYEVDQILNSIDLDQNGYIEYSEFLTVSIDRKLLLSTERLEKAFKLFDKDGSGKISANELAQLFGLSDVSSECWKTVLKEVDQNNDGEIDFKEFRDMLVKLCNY

NC(=NCc1ccc(O)cc1)Nc1nc(-c2ccc(OCCCn3ccnc3)cc2)cs1
growth inhibition [1]: 89% (active) | inhibition [2]: 13% | inhibition [3]: 2% | growth inhibition [4]: 102% (active) | outcome [5]: inactive | outcome [6]: inactive | outcome [7]: inactive | outcome [8]: inactive

CC(C)N1CCN(C(CN2CCN(CCCOc3ccc(-c4ccccc4)cc3)CC2)c2ccc(F)cc2)CC1 (stereo unspecified)
growth inhibition [1]: 100% (active) | inhibition [2]: 100% (active) | inhibition [3]: -2% | growth inhibition [4]: 100% (active) | outcome [5]: inactive | outcome [6]: inactive | outcome [7]: inactive | outcome [8]: inactive

CC(=O)N(C)c1cccc(CNc2cc(C)nc(Nc3ccc(C)cc3)n2)c1
growth inhibition [1]: 21% | inhibition [2]: 8% | inhibition [3]: -9% | growth inhibition [4]: 97% (active) | outcome [5]: inactive | outcome [6]: inactive | outcome [7]: inactive | outcome [8]: inactive

CCN(CC)CC(O)c1cc(-c2ccc(C)cc2)nc2c(C)cc(C)cc12 (stereo unspecified)
growth inhibition [1]: 99% (active) | inhibition [2]: 3% | inhibition [3]: 1% | growth inhibition [4]: 100% (active) | outcome [5]: inactive | outcome [6]: inactive | outcome [7]: inactive | outcome [8]: inactive

CC1(C)N=C(N)N=C(N)N1OCCCOc1cccc(Cl)c1
growth inhibition [1]: 95% (active) | inhibition [2]: 65% (active) | inhibition [3]: -4% | growth inhibition [4]: 95% (active) | outcome [5]: inactive | outcome [6]: inactive | outcome [7]: inactive | outcome [8]: inactive

Cc1cc(N(C)CCCN(C)C)nc(Nc2ccc(Br)cc2)n1
growth inhibition [1]: 84% (active) | inhibition [2]: 4% | inhibition [3]: 1% | growth inhibition [4]: 100% (active) | outcome [5]: inactive | outcome [6]: inactive | outcome [7]: inactive | outcome [8]: inactive

CS(=O)(=O)NCCCNCc1cccc(-c2cccc(-c3nc4ccc(F)cc4[nH]3)c2)c1
growth inhibition [1]: 5% | inhibition [2]: 4% | inhibition [3]: -13% | growth inhibition [4]: 100% (active) | outcome [5]: inactive | outcome [6]: inactive | outcome [7]: inactive | outcome [8]: inactive

CC(=O)Nc1cc(C(=O)Nc2cccc(-c3csc(-c4nc5ccccc5[nH]4)c3)c2)ccc1C
growth inhibition [1]: 66% (active) | inhibition [2]: 31% | inhibition [3]: 3% | growth inhibition [4]: 94% (active) | outcome [5]: inactive | outcome [6]: inactive | outcome [7]: inactive | outcome [8]: inactive

CC(C)(C)c1cc(C(=O)N2CCN(c3ncccc3C(F)(F)F)CC2)n(Cc2ccccc2)n1
growth inhibition [1]: 99% (active) | inhibition [2]: -8% | inhibition [3]: 1% | growth inhibition [4]: 100% (active) | outcome [5]: inactive | outcome [6]: inactive | outcome [7]: inactive | outcome [8]: inactive

CC(C)COc1ccc(C(O)C(CN2CCCCC2)c2ccccc2)cc1 (stereo unspecified)
growth inhibition [1]: 89% (active) | inhibition [2]: 11% | inhibition [3]: -11% | growth inhibition [4]: 93% (active) | outcome [5]: inactive | outcome [6]: inactive | outcome [7]: inactive | outcome [8]: inactive

CCCCCN1CCN(Cc2cccc(NC(=O)c3ccc(Cl)c(Cl)c3)c2)CC1
growth inhibition [1]: 33% | inhibition [2]: 24% | inhibition [3]: 3% | growth inhibition [4]: 90% (active) | outcome [5]: inactive | outcome [6]: inactive | outcome [7]: inactive | outcome [8]: inactive

COc1cccc2c(NN=Cc3ccc(Cl)cc3)ccnc12
growth inhibition [1]: 39% | inhibition [2]: 26% | inhibition [3]: 5% | growth inhibition [4]: 99% (active) | outcome [5]: inactive | outcome [6]: inactive | outcome [7]: inactive | outcome [8]: inactive

CC(C)CCNc1nc(NCCc2ccccc2)c2cc(O)ccc2n1
growth inhibition [1]: 97% (active) | inhibition [2]: 6% | inhibition [3]: 7% | growth inhibition [4]: 101% (active) | outcome [5]: inactive | outcome [6]: inactive | outcome [7]: inactive | outcome [8]: inactive

CN1CCN(Cc2nc(-c3ccc4c(Nc5ccc(Oc6ccccc6)cc5)ccnc4c3)cs2)CC1
growth inhibition [1]: 99% (active) | inhibition [2]: 15% | inhibition [3]: 0% | growth inhibition [4]: 100% (active) | outcome [5]: inactive | outcome [6]: inactive | outcome [7]: inactive | outcome [8]: inactive

O=C(/C=C/c1ccc(C(F)(F)F)cc1)NCCCCCN1CCCN(C(=O)Nc2ccc(F)c(Cl)c2)CC1
growth inhibition [1]: 33% | inhibition [2]: 33% | inhibition [3]: 0% | growth inhibition [4]: 101% (active) | outcome [5]: inactive | outcome [6]: inactive | outcome [7]: inactive | outcome [8]: inactive

CCN(CC)CCN(Cc1ccc(-c2ccc(C(F)(F)F)cc2)cc1)C(=O)Cn1c(CCc2cccc(F)c2F)cc(=O)c(C)c1C
growth inhibition [1]: 87% (active) | inhibition [2]: 35% | inhibition [3]: -4% | growth inhibition [4]: 97% (active) | outcome [5]: inactive | outcome [6]: inactive | outcome [7]: inactive | outcome [8]: inactive

CN(CCCCN)Cc1ccc(-c2ccc(Cl)cc2)cc1
growth inhibition [1]: 20% | inhibition [2]: 96% (active) | inhibition [3]: 3% | growth inhibition [4]: 97% (active) | outcome [5]: inactive | outcome [6]: inactive | outcome [7]: inactive | outcome [8]: inactive

COc1cc2ncnc(Nc3ccc(OCc4ccccc4Br)c(Cl)c3)c2cc1OC
growth inhibition [1]: 6% | inhibition [2]: 25% | inhibition [3]: -4% | growth inhibition [4]: 96% (active) | outcome [5]: inactive | outcome [6]: inactive | outcome [7]: inactive | outcome [8]: inactive

CN1CCN=C1c1ccc(NC(=O)Nc2ccc(C3=NCCN3C)cc2)cc1
growth inhibition [1]: 69% (active) | inhibition [2]: 7% | inhibition [3]: -1% | growth inhibition [4]: 85% (active) | outcome [5]: inactive | outcome [6]: inactive | outcome [7]: inactive | outcome [8]: inactive

COc1ccc(C(=O)N2CCC3(CC2)C(=O)N(CC(=O)NCC2CCCCC2)CN3c2ccccc2)cc1
growth inhibition [1]: 99% (active) | inhibition [2]: 18% | inhibition [3]: 3% | growth inhibition [4]: 100% (active) | outcome [5]: inactive | outcome [6]: inactive | outcome [7]: inactive | outcome [8]: inactive

Cc1ccc(O)c(CN2CCCC(COC(c3ccc(F)cc3)c3ccc(F)cc3)C2)c1 (stereo unspecified)
growth inhibition [1]: 98% (active) | inhibition [2]: 19% | inhibition [3]: 0% | growth inhibition [4]: 98% (active) | outcome [5]: inactive | outcome [6]: inactive | outcome [7]: inactive | outcome [8]: inactive

CC1(CCCCN2CCC(Cc3ccccc3)CC2)C(=O)Nc2ccccc21 (stereo unspecified)
growth inhibition [1]: 28% | inhibition [2]: 66% (active) | inhibition [3]: -8% | growth inhibition [4]: 100% (active) | outcome [5]: inactive | outcome [6]: inactive | outcome [7]: inactive | outcome [8]: inactive

COCCN(CCOC)c1ncc(-c2ccsc2)c(-c2nc(C)c(C)s2)n1
growth inhibition [1]: 63% (active) | inhibition [2]: 1% | inhibition [3]: 5% | growth inhibition [4]: 96% (active) | outcome [5]: inactive | outcome [6]: inactive | outcome [7]: inactive | outcome [8]: inactive

COc1cc(NC(=O)Nc2cc(C)nc3ccccc23)cc(OC)c1
growth inhibition [1]: 57% (active) | inhibition [2]: 5% | inhibition [3]: -4% | growth inhibition [4]: 104% (active) | outcome [5]: inactive | outcome [6]: inactive | outcome [7]: inactive | outcome [8]: inactive

C[C@@H]1CN(c2cccc3c2nc(-c2cncc(C#N)c2)n3CCNCc2ccccc2)C[C@H](C)O1
growth inhibition [1]: 9% | inhibition [2]: -5% | inhibition [3]: 5% | growth inhibition [4]: 83% (active) | outcome [5]: inactive | outcome [6]: inactive | outcome [7]: inactive | outcome [8]: inactive

Cc1ccc(CON2C(N)=NC(N)=NC23CCCCC3)c2ccccc12
growth inhibition [1]: 56% (active) | inhibition [2]: 57% (active) | inhibition [3]: -8% | growth inhibition [4]: 98% (active) | outcome [5]: inactive | outcome [6]: inactive | outcome [7]: inactive | outcome [8]: inactive

NC1CCN(CCNCc2cccc(-c3ccc(-c4nc5ccc(F)cc5[nH]4)cc3)c2)C1 (stereo unspecified)
growth inhibition [1]: 4% | inhibition [2]: 8% | inhibition [3]: 2% | growth inhibition [4]: 99% (active) | outcome [5]: inactive | outcome [6]: inactive | outcome [7]: inactive | outcome [8]: inactive

Fc1ccc(Nc2ccnc3cc(-c4ccc(CNCCN5CCOCC5)o4)ccc23)c(Cl)c1
growth inhibition [1]: 99% (active) | inhibition [2]: 34% | inhibition [3]: -1% | growth inhibition [4]: 100% (active) | outcome [5]: inactive | outcome [6]: inactive | outcome [7]: inactive | outcome [8]: inactive

COc1ccccc1-c1cc(C(=O)N2CCN(S(=O)(=O)c3ccc(C)cc3)CC2)[nH]n1
growth inhibition [1]: 88% (active) | inhibition [2]: -12% | inhibition [3]: -4% | growth inhibition [4]: 88% (active) | outcome [5]: inactive | outcome [6]: inactive | outcome [7]: inactive | outcome [8]: inactive

CC(C)CNCc1cccc(-c2cccc(CN(CCCN3CCN(C)CC3)C(=O)Nc3ccccc3)c2)c1
growth inhibition [1]: 76% (active) | inhibition [2]: 25% | inhibition [3]: 1% | growth inhibition [4]: 95% (active) | outcome [5]: inactive | outcome [6]: inactive | outcome [7]: inactive | outcome [8]: inactive

Cc1cc(N[C@@H](Cc2ccccc2)C(=O)NCCOc2ccccc2)nc(Nc2ccccc2)n1
growth inhibition [1]: 63% (active) | inhibition [2]: 2% | inhibition [3]: -2% | growth inhibition [4]: 100% (active) | outcome [5]: inactive | outcome [6]: inactive | outcome [7]: inactive | outcome [8]: inactive

NC(=O)C1CCN(Cc2cccc(-c3cccc(-c4nc5ccc(C(F)(F)F)cc5[nH]4)c3)c2)CC1
growth inhibition [1]: 100% (active) | inhibition [2]: 16% | inhibition [3]: 3% | growth inhibition [4]: 100% (active) | outcome [5]: inactive | outcome [6]: inactive | outcome [7]: inactive | outcome [8]: inactive

O=C(Nc1cccc(N2CCC(NCCCc3ccncc3)CC2)c1)c1cccc(C(F)(F)F)c1
growth inhibition [1]: 50% (active) | inhibition [2]: 11% | inhibition [3]: 4% | growth inhibition [4]: 96% (active) | outcome [5]: inactive | outcome [6]: inactive | outcome [7]: inactive | outcome [8]: inactive

CCNc1cc(C(=O)N[C@@H](Cc2ccc(Cl)cc2)[C@H](O)CNC2CCCCC2)cc(N2CCCCS2(=O)=O)c1
growth inhibition [1]: 99% (active) | inhibition [2]: 6% | inhibition [3]: -1% | growth inhibition [4]: 98% (active) | outcome [5]: inactive | outcome [6]: inactive | outcome [7]: inactive | outcome [8]: inactive

CN1CCN(c2ccnc3ccc(NC(=O)N(C)c4ccc(Cl)c(Cl)c4)cc23)CC1
growth inhibition [1]: 85% (active) | inhibition [2]: 5% | inhibition [3]: -3% | growth inhibition [4]: 100% (active) | outcome [5]: inactive | outcome [6]: inactive | outcome [7]: inactive | outcome [8]: inactive

N#Cc1cccc(C(=O)Nc2cccc(-c3ccc(CN4CCCC4)cc3)c2)c1
growth inhibition [1]: 42% | inhibition [2]: 11% | inhibition [3]: 1% | growth inhibition [4]: 98% (active) | outcome [5]: inactive | outcome [6]: inactive | outcome [7]: inactive | outcome [8]: inactive

CC(=O)c1c(CC(=O)O)c2ccccc2n1O
growth inhibition [1]: -1% | inhibition [2]: 16% | inhibition [3]: -3% | growth inhibition [4]: 98% (active) | outcome [5]: inactive | outcome [6]: inactive | outcome [7]: inactive | outcome [8]: inactive

Reference: PubChem BioAssay
